Results published in PubChem BioAssay AID1159580 (chemical genetic matrix, 2015).
The campaign covered roughly 5,500 compounds. About 2,000 (36%) were called active. Not shown: some 18% with an inconclusive outcome. Rule as the data show it: active = normalized growth mostly below about 0.91 (no sharp cut-off); inconclusive = no clear call, values can overlap the other calls; inactive = mostly above about 0.92. The list shows a part of the results.

Assay: chemical genetic growth profiling, strain panel (AID 1159580);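 also: tested at 20 µM; growth read once vehicle control cultures reached saturation at 30 °C; 1 = growth at the plate median or of vehicle wells; lower values mean less growth of the strain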
Conditions: S. cerevisiae deletion strains, growth OD

Measured: normalized growth

CC(=O)O[C@@H]1CC2C(C)(C)[C@H](O)CC[C@]2(C)C2CC[C@@]3(C)[C@H](c4ccoc4)OC(=O)[C@H]4O[C@]43[C@@]21C (stereo partly specified)
inactive: locus YAL013W, strain DEP1, stronger effect = lower value 1.01 | locus YBR021W, strain FUR4, stronger effect = lower value 0.971 | locus YBR229C, strain ROT2, stronger effect = lower value 0.996 | locus YCL029C, strain bik1, stronger effect = lower value 0.997 | locus YDL035C, strain GPR1, stronger effect = lower value 0.983 | locus YDL074C, strain BRE1, stronger effect = lower value 0.994 | locus YDL101C, strain DUN1, stronger effect = lower value 1.02 | locus YDL134C, strain PPH21, stronger effect = lower value 0.982 | locus YDL185W, strain tfp1, stronger effect = lower value 1.02 | locus YDL192W, strain arf1, stronger effect = lower value 0.999 | locus YDR101C, strain arx1, stronger effect = lower value 0.993 | locus YDR150W, strain NUM1, stronger effect = lower value 1 | locus YDR162C, strain NBP2, stronger effect = lower value 1.01 | locus YDR318W, strain mcm21, stronger effect = lower value 1.02 | locus YDR388W, stronger effect = lower value 1.01 | locus YDR502C, strain sam2, stronger effect = lower value 1.02 | locus YEL061C, strain CIN8, stronger effect = lower value 1.01 | locus YER110C, stronger effect = lower value 1.03 | locus YER155C, strain BEM2, stronger effect = lower value 1.01 | locus YER167W, strain BCK2, stronger effect = lower value 1.01 | locus YGL078C, strain dbp3, stronger effect = lower value 1.04 | locus YGL086W, strain mad1, stronger effect = lower value 1.02 | locus YGL248W, strain PDE1, stronger effect = lower value 1.02 | locus YGR078C, strain PAC10, stronger effect = lower value 1.05 | locus YGR135W, strain pre9, stronger effect = lower value 1.06 | locus YGR252W, strain gcn5, stronger effect = lower value 1.03 | locus YHR030C, strain SLT2, stronger effect = lower value 1.01 | locus YHR079C, strain IRE1 (second series), stronger effect = lower value 1.01 | locus YHR094C, strain hxt1, stronger effect = lower value 1.01 | locus YHR129C, strain ARP1, stronger effect = lower value 1 | locus YHR200W, strain rpn10, stronger effect = lower value 1.01 | locus YIL066C, strain RNR3, stronger effect = lower value 0.984 | locus YIL073C, strain SPO22, stronger effect = lower value 1.03 | locus YIL125W, strain kgd1, stronger effect = lower value 1.01 | locus YIR030C, strain dcg1, stronger effect = lower value 1.01 | locus YJL095W, strain BCK1, stronger effect = lower value 1.03 | locus YJL134W, strain LCB3, stronger effect = lower value 1.01 | locus YJL168C, strain set2, stronger effect = lower value 1.02 | locus YJL187C, strain SWE1 (second series), stronger effect = lower value 1.03 | locus YKL009W, strain mrt4, stronger effect = lower value 0.996 | locus YKL068W, stronger effect = lower value 0.996 | locus YKL085W, strain MDH1 (second series), stronger effect = lower value 1.01 | locus YKL085W, strain MDH1, stronger effect = lower value 1.01 | locus YKR001C, strain vps1, stronger effect = lower value 1.01 | locus YLR039C, strain RIC1, stronger effect = lower value 1.07 | locus YLR058C, strain SHM2, stronger effect = lower value 1.01 | locus YLR102C, strain apc9, stronger effect = lower value 1.01 | locus YLR262C, strain YPT6, stronger effect = lower value 1.13 | locus YLR268W, strain sec22, stronger effect = lower value 0.975 | locus YLR342W, strain FKS1 (second series), stronger effect = lower value 1.02 | locus YLR371W, strain rom2, stronger effect = lower value 1.01 | locus YLR418C, strain cdc73, stronger effect = lower value 1.02 | locus YML016C, strain PPZ1, stronger effect = lower value 1.01 | locus YML032C, strain rad52, stronger effect = lower value 0.978 | locus YML124C, strain tub3, stronger effect = lower value 1.02 | locus YMR078C, strain ctf18, stronger effect = lower value 1.01 | locus YMR223W, strain ubp8, stronger effect = lower value 1 | locus YMR307W, strain GAS1, stronger effect = lower value 1.09 | locus YNL067W, strain RPL9B, stronger effect = lower value 1.04 | locus YNL153C, strain GIM3, stronger effect = lower value 1.04 | locus YNL233W, strain BNI4, stronger effect = lower value 1.02 | locus YNL250W, strain rad50, stronger effect = lower value 1.04 | locus YNL271C, strain bni1, stronger effect = lower value 1.03 | locus YNL298W, strain CLA4, stronger effect = lower value 1.01 | locus YNL307C, strain MCK1, stronger effect = lower value 1.02 | locus YNR052C, strain pop2, stronger effect = lower value 1.04 | locus YOL006C, strain TOP1, stronger effect = lower value 1.01 | locus YOL012C, strain htz1 0.714 | locus YOL147C, strain pex11, stronger effect = lower value 1.01 | locus YOR061W, strain CKA2, stronger effect = lower value 1 | locus YOR069W, strain VPS5, stronger effect = lower value 1.01 | locus YOR136W, strain idh2, stronger effect = lower value 1.01 | locus YOR144C, strain elg1, stronger effect = lower value 1.01 | locus YOR184W, strain ser1, stronger effect = lower value 0.993 | locus YOR316C, strain cot1, stronger effect = lower value 1.02 | locus YPL241C, strain CIN2, stronger effect = lower value 1.01 | locus YPR119W, strain clb2, stronger effect = lower value 1.01 | locus YPR141C, strain kar3, stronger effect = lower value 1 | locus YPR163C, strain tif3, stronger effect = lower value 1.02 | locus YPR167C, strain met16, stronger effect = lower value 1.02 | strain wtn01, stronger effect = lower value 0.984
